# High-throughput results deposited in PubChem by Broad Institute.
# Pf Dd2 inh = inhibitors of Plasmodium falciparum Dd2 growth | 2.3% of 94,000 active | activity change, % at 10 µM | P. falciparum Dd2 growth, SYBR Green, 72 h; stronger effect = lower value; in the data active = activity change below about -80%; inconclusive = no clear call, values can overlap the other calls
# C diff growth = C. difficile growth inhibition; Clostridium difficile clinical isolate growth, OD600, 24 h; stronger effect = lower value; growth activity, negative = inhibition, % at 16 µg/mL (by protocol); 0.25% of 86,000 active; AID 1259249;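 active = mean growth activity at or below -80% and every replicate also at or below -80%; inconclusive = mean at or below -80% but some replicate above -80%; inactive = mean growth activity above -80%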;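 also: 0% = DMSO wells and -100% = levofloxacin 16 µg/mL wells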
# T cruzi growth-1 = inhibitors of T. cruzi proliferation | 5.9% of 77,000 active | AID 624255 | T. cruzi beta-gal in NIH3T3, GalScreen luminescence, 90 h | inhibition, % at 8.34 µM;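 active = mean inhibition above about 93%, with at least 55% of replicates each passing it, limit read from the data, passing the limit was not always enough; inconclusive = only one of those two conditions holds; inactive = neither condition holds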
# T cruzi growth-2 = inhibitors of T. cruzi proliferation; 72% of 5,600 active; T. cruzi beta-gal in NIH3T3, GalScreen luminescence, 90 h; shares compounds with T cruzi growth-1; AID 651739; inhibition, % at 8.35 µM;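 active = mean replicate inhibition above about 95% and at least 55% of replicates individually reaching it, limit read from the data; inconclusive = only one of the two criteria is met; inactive = neither criterion is met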
# T cruzi growth-3 = blocks T. cruzi growth in NIH3T3 host cells; shares compounds with T cruzi growth-1; T. cruzi beta-gal in NIH3T3, GalScreen luminescence, 90 h; inhibition, % at 2.09 µM; 21% of 5,600 active; AID 651740;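 active = mean inhibition above about 95%, with at least 55% of replicates also reaching it, limit read from the data; inconclusive = meets just one of the two conditions; inactive = meets neither condition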;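 also: plate controls were neutral control median for no effect and positive control median for full effect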
# NIH3T3 tox = cytotoxicity in mouse NIH/3T3 fibroblasts. shares compounds with T cruzi growth-1. NIH/3T3 viability, CellTiter-Glo ATP luminescence, 90 h. cytotoxicity (signal decrease), % at 8.35 µM. 14% of 5,600 active. AID 651742;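 active = mean signal decrease across replicates above about 35% based on untreated-well scatter, with enough replicates individually passing, limit read from the data; inconclusive = no rule stated though some were filed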;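 also: 0% = median of neutral control wells and 100% = median of positive control wells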
# 3T3 cytotox 2 = cytotoxicity in mouse NIH/3T3 fibroblasts; shares compounds with T cruzi growth-1; NIH/3T3 viability, CellTiter-Glo ATP luminescence, 90 h; inhibition, % at 24.9 µM; 56% of 5,600 active; AID 651744;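 active = mean loss of cell viability signal at or above a set limit, and enough replicates individually reaching it; inconclusive = meets only the mean limit or only the replicate share; inactive = meets neither condition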;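 also: 0% = median of neutral control wells and 100% = median of positive control wells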
# Starred values were filed as active, the others as inactive; u = inconclusive; x = not tested or not shown. Hits are enriched below; roughly 6.7% of the tested compounds scored in any of these assays.
SMILES,Pf Dd2 inh,C diff growth,T cruzi growth-1,T cruzi growth-2,T cruzi growth-3,NIH3T3 tox,3T3 cytotox 2
CO[C@H]1CN(C)C(=O)c2cc(NS(C)(=O)=O)ccc2OC[C@@H](C)N(C)C[C@H]1C,55.3,x,17.0,x,x,x,x
N#C[C@H]1[C@H](c2ccc(-c3ccc(F)cc3)cc2)[C@H](CO)N1C(=O)Cc1ccccc1,-16.1,15.9,87.7,x,x,x,x
COc1ccccc1-c1ccc2c(c1)O[C@H](CN(C)S(=O)(=O)c1ccc(C)cc1)[C@H](C)CN([C@@H](C)CO)S2(=O)=O,-46.5,21.2,127.7*,104.4*,u,u,58.2*
CC(C)CC#Cc1ccc2c(c1)O[C@H](CN(C)C(=O)c1ccccc1F)[C@H](C)CN([C@H](C)CO)S2(=O)=O,-70.6,4.6,105.3*,105.4*,74.5,u,103.5*
O=C(C[C@H]1CC[C@H]2[C@@H](COC[C@@H](O)CN2S(=O)(=O)c2cccc(Cl)c2)O1)Nc1ccccc1,6.5,2.8,15.1,x,x,x,x
O=C(C[C@H]1CC[C@@H]2[C@H](COC[C@H](O)CN2Cc2ccccc2)O1)NCCCN1CCOCC1,10.3,x,81.0,x,x,x,x
CCc1cnc(N2[C@@H](C#N)[C@H](c3ccccc3)[C@@H]2CO)s1,12.6,0.7,27.4,x,x,x,x
C[C@@H]1CN([C@H](C)CO)C(=O)c2cc(-c3ccccc3)cnc2O[C@@H]1CN(C)C(=O)c1ccccn1,3.9,0.4,42.0,x,x,x,x
C[C@@H]1CN([C@@H](C)CO)S(=O)(=O)c2ccc(C#Cc3cccc(F)c3)cc2O[C@@H]1CN(C)S(=O)(=O)c1ccccc1F,-57.4,11.5,105.6*,101.6*,110.5*,34.5*,28.2
C[C@H](CO)N1C[C@H](C)[C@H](CN(C)C(=O)NC2CCCCC2)OCCCC[C@H](C)Oc2ccc(NS(=O)(=O)c3ccccc3)cc2C1=O,-63.2,7.5,93.6*,u,38.1,-6.1,0.1
CN(C)C(=O)[C@@H]1[C@@H](CO)[C@@H]2Cn3c(ccc(-c4cccc(F)c4)c3=O)[C@H]1N2CCc1ccccc1,4.3,-1.8,15.6,x,x,x,x
C[C@@H]1CCCCO[C@@H](CN(C)S(=O)(=O)c2ccc(F)cc2)[C@@H](C)CN([C@@H](C)CO)C(=O)c2cc(NS(=O)(=O)c3ccc(Cl)cc3)ccc2O1,-72.9,0.2,102.8*,102.6*,74.3,3.1,53.5*
COc1ccc(CN(C)C[C@H]2OCCCC[C@@H](C)Oc3ccc(NC(=O)CCCN(C)C)cc3C(=O)N([C@@H](C)CO)C[C@@H]2C)cc1,-30.3,-2.1,-18.0,x,x,x,x
Cc1noc(C)c1NC(=O)Nc1ccc2c(c1)C(=O)N(C)[C@@H]1CC[C@H](CC(=O)N[C@H]3CCN(Cc4ccccc4)C3)O[C@@H]1CO2,-18.9,-5.3,109.1*,27.2,7.6,-4.2,-0.8
CCCc1cn(CC[C@@H]2CC[C@@H](NC(=O)Cc3cccnc3)[C@@H](CO)O2)nn1,8.3,-7.8,-36.5,x,x,x,x
Cc1ccc(S(=O)(=O)Nc2ccc3c(c2)C(=O)N([C@H](C)CO)C[C@H](C)[C@H](CN(C)Cc2ccc4c(c2)OCO4)OCCCC[C@@H](C)O3)cc1,-21.3,-2.5,-4.0,x,x,x,x
O=C(Nc1ccccc1F)N1CCCCN2[C@H](CO)[C@@H](c3ccc(/C=C/c4ccccc4)cc3)[C@H]2C1,-32.6,12.9,104.0*,97.2*,60.7,58.8*,105.1*
COc1ccc(S(=O)(=O)N(C)C[C@H]2Oc3c(NC(=O)Nc4ccccc4)cccc3C(=O)N([C@H](C)CO)C[C@H]2C)cc1,-76.1,x,48.7,x,x,x,x
O=C(NC1CCC1)[C@@H]1[C@@H](CO)[C@@H]2Cn3c(ccc(-c4cccc(F)c4)c3=O)[C@H]1N2Cc1cocn1,x,-10.9,100.4*,61.0,16.6,21.4,12.0
CC=Cc1ccc2n(c1=O)C[C@H]1[C@H](CO)[C@@H](C(=O)N3CCc4ccccc4C3)N(C(=O)COC)[C@@H]21 (mixture of isomers),16.7,0.3,x,x,x,x,x
C[C@H]1CN([C@@H](C)CO)C(=O)c2cc(NS(=O)(=O)c3cccs3)ccc2O[C@H]1CN(C)Cc1ccc(-c2ccccc2)cc1,8.1,16.5,u,85.1,-6.6,7.3,54.7*
COc1ccccc1-c1ccc2c(c1)O[C@@H](CN(C)C)[C@H](C)CN([C@@H](C)CO)S2(=O)=O,-46.1,-5.5,4.5,x,x,x,x
C[C@H]1CN([C@@H](C)CO)C(=O)c2cc(NS(=O)(=O)c3cccs3)ccc2O[C@@H]1CN(C)S(=O)(=O)c1ccc(Cl)cc1,-23.1,x,-75.5,x,x,x,x
